From PubChem BioAssay AID743354 (Broad Institute, 2014)
Entries with a potency or affinity are not part of this list. Activity calls are given as the source filed them.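 Rule for the calls: active = cytotoxic signal drop with a fitted half-maximal concentration at most twice the top valid tested dose; inconclusive = flat fit with moderate signal loss, or poor fit quality; inactive = opposite effect, flat response, or potency beyond limit.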

Experiment: HEK293 cell cytotoxicity, dose response, cytotoxicity control, luminescence, dry powder, set 12 (AID 743354)
Details: HEK293T viability, CellTiter-Glo ATP luminescence, 72 h; series mostly up to 26 µM
In the case of `CC(=O)c1ccc(N2CCN(C(=O)c3ccc4c(c3)OCO4)[C@H](C)C2)cc1`, the outcome is reported as “inactive”.
For `COc1cccc(NC(=O)N2CC[C@@H]3[C@@H](CO)N(C)c4ccc(-c5cccc(F)c5)cc4[C@@H]32)c1`, the outcome was “inactive”.
With `COc1ccccc1NC(=O)N1CC[C@@H]2[C@@H](CO)N(C)c3ccc(-c4cccc(F)c4)cc3[C@@H]21` the outcome was “inactive”.
In the case of `CC(C)NC(=O)N1CC[C@@H]2[C@@H](CO)N(C)c3ccc(-c4cccc(F)c4)cc3[C@@H]21`, the outcome is reported as “inactive”.
For `CN(C)C(=O)c1ccc(N2CCN(C(=O)c3ccc4c(c3)OCO4)CC2)cc1`, the outcome was “inactive”.
For `CNC(=O)c1ccc(N2CCN(C(=O)c3ccc4c(c3)OCO4)CC2)cc1`, the outcome was “inactive”.
In the case of `CN1c2ccc(-c3cccc(F)c3)cc2[C@@H]2[C@@H](CCN2C(=O)c2ccc3c(c2)OCO3)[C@@H]1CO`, the outcome is reported as “inactive”.
For `COc1ccccc1C(=O)N1CCN(c2ccc(C(C)=O)cc2)CC1`, the outcome was “inactive”.
With `CN1c2ccc(-c3cccc(F)c3)cc2[C@H]2[C@H](CCN2C(=O)Cc2cccnc2)[C@H]1CO` the outcome was “inactive”.
For `CNS(=O)(=O)c1ccc(N2CCN(C(=O)c3ccc4c(c3)OCO4)CC2)cc1`, the outcome was “inactive”.
For `CC(=O)c1ccc(NCCNC(=O)c2ccc3c(c2)OCO3)cc1`, the outcome was “inactive”.
For `COc1ccc(NC(=O)N2CC[C@@H]3[C@@H](CO)N(C)c4ccc(-c5cccc(F)c5)cc4[C@@H]32)cc1`, the outcome was “inactive”.
For `CN1c2ccc(-c3ccc(F)cc3)cc2[C@H]2[C@H](CCN2C(=O)Cc2cccnc2)[C@H]1CO`, the outcome was “inactive”.
With `CN1c2ccc(-c3ccc(F)cc3)cc2[C@H]2[C@H](CCN2C(=O)Nc2cc(F)ccc2F)[C@H]1CO` the outcome was “inactive”.
For `CC(=O)c1ccc(N2CCN(C(=O)c3ccccc3Cl)CC2)cc1`, the outcome was “inactive”.
In the case of `COc1ccccc1NC(=O)N1CC[C@@H]2[C@@H](CO)N(C)c3ccc(-c4ccc(F)cc4)cc3[C@@H]21`, the outcome is reported as “inactive”.
With `CCC(=O)N1CC[C@@H]2[C@@H](CO)N(C)c3ccc(-c4ccc(F)cc4)cc3[C@@H]21` the outcome was “inactive”.
For `CN1c2ccc(-c3ccc(F)cc3)cc2[C@H]2[C@H](CCN2C(=O)Nc2ccc(F)cc2)[C@H]1CO`, the outcome was “inactive”.
With `CC(=O)c1ccc(N2CCN(C(=O)c3ccc4c(c3)OCO4)CC2)cc1` the outcome was “inactive”.
In the case of `CN1c2ccc(-c3cccc(F)c3)cc2[C@H]2[C@H](CCN2C(=O)Nc2ccccc2F)[C@H]1CO`, the outcome is reported as “inactive”.
In the case of `COCC(=O)N1CC[C@@H]2[C@@H](CO)N(C)c3ccc(-c4cccc(F)c4)cc3[C@@H]21`, the outcome is reported as “inactive”.
In the case of `CCCNC(=O)N1CC[C@@H]2[C@@H](CO)N(C)c3ccc(-c4ccc(F)cc4)cc3[C@@H]21`, the outcome is reported as “inactive”.
In the case of `COc1ccc(NC(=O)N2CC[C@@H]3[C@@H](CO)N(C)c4ccc(-c5ccc(F)cc5)cc4[C@@H]32)cc1`, the outcome is reported as “inactive”.
With `CN1c2ccc(-c3cccc(F)c3)cc2[C@H]2[C@H](CCN2C(=O)CCCCCCC(=O)O)[C@H]1CO` the outcome was “inactive”.
For `CN1c2ccc(-c3cccc(F)c3)cc2[C@H]2[C@H](CCN2C(=O)Cc2ccccc2)[C@H]1CO`, the outcome was “inactive”.
With `CCCCCCCC(=O)N1CC[C@@H]2[C@@H](CO)N(C)c3ccc(-c4cccc(F)c4)cc3[C@@H]21` the outcome was “inactive”.
For `CN1c2ccc(-c3ccc(F)cc3)cc2[C@H]2[C@H](CCN2C(=O)Cc2ccccn2)[C@H]1CO`, the outcome was “inactive”.
With `CN1c2ccc(-c3cccc(F)c3)cc2[C@@H]2[C@@H](CCN2C(=O)c2ccc3c(c2)OCO3)[C@H]1CO` the outcome was “inactive”.
With `CC(C)NC(=O)N1CC[C@@H]2[C@@H](CO)N(C)c3ccc(-c4ccc(F)cc4)cc3[C@@H]21` the outcome was “inactive”.
For `CN1c2ccc(-c3cccc(F)c3)cc2[C@H]2[C@H](CCN2C(=O)c2ccc3c(c2)OCO3)[C@@H]1CO`, the outcome was “inactive”.
In the case of `CC(=O)c1ccc(N2CC3(CN(C(=O)c4ccc5c(c4)OCO5)C3)C2)cc1`, the outcome is reported as “inactive”.
For `COC(=O)c1ccc(N2CCN(C(=O)c3ccc4c(c3)OCO4)CC2)cc1`, the outcome was “inactive”.
